Here are results for 17 compounds from PubChem BioAssay (EPA / NIEHS).

Calls of active or inactive are those of the source. How the source made its calls: active means hit-call score of the fitted dose curve at least 0.9, where 1 is the maximum; inactive means score below 0.9.

Cytochrome P450 2C18 (Homo sapiens), sequence (P33260 whole entry, looked up): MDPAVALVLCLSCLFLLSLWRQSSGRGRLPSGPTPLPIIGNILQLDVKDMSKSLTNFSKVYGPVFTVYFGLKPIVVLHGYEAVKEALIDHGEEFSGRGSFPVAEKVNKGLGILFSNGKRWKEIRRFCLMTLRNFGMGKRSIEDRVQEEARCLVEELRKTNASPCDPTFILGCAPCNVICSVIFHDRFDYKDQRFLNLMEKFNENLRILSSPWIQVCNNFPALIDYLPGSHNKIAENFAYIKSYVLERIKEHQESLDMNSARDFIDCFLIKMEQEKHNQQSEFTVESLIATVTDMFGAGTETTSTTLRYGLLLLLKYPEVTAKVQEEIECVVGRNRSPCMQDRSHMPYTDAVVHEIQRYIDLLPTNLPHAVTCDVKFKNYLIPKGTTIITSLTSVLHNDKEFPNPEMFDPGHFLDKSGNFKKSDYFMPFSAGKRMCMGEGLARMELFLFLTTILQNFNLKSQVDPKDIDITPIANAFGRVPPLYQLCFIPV

This experiment addresses Cytochrome P450 2C18 (Homo sapiens) (UniProt P33260). Briefly: NVS_ADME_hCYP2C18: NovaScreen (NVS) CYP450-related Enzyme Activity (ADME) Assay for human CYP2C18 (AID 2283103). The protocol:
NVS_ADME_hCYP2C18 is a biochemical, single-readout assay that uses extracted gene-proteins in a cell-free assay. Measurements were taken 0.5 hour after chemical dosing in a 96-well plate.NVS_ADME_hCYP2C18 is one of one assay component(s) measured or calculated from the NVS_ADME_hCYP2C18 assay. It is designed to make measurements of enzyme activity, a form of enzyme reporter, as detected with fluorescence intensity signals by Fluorescence technology.Data from the assay component NVS_ADME_hCYP2C18 was analyzed into 1 assay endpoint. This assay endpoint, NVS_ADME_hCYP2C18, was analyzed in the positive analysis fitting direction relative to Acetonitrile as the negative control and baseline of activity. Using a type of enzyme reporter, loss-of-signal activity can be used to understand changes in the enzymatic activity as they relate to the gene CYP2C18. Furthermore, this assay endpoint can be referred to as a primary readout, because this assay has produced multiple assay endpoints where this one serves a enzymatic activity function. To generalize the intended target to other relatable targets, this assay endpoint is annotated to the cyp intended target family, where the subfamily is xenobiotic metabolism.
Binding assays used specific radioligands (tritiated, iodinated) with non-radioactive competitive displacement ligands in agonist or antagonist protocols (as indicated) and various reference compounds and inhibitors to titrate specific binding to receptors and transporters. Most enzyme assays (CYPs, kinases, phosphatases, proteases, HDACs) used recombinant protein and specific substrates (fluorescence mostly, some colorimetric and radioactive) and inhibitors, followed by a biochemical separation of substrate and product. All assays for the biochemical HTS were initially run in duplicate at a single concentration (10 uM for CYP450 assays and 25 uM for all others). Assay-chemical combinations meeting a pre-defined threshold (e.g., 30% inhibition and other criteria defined below) were then run in singleton concentration-response format with maximum concentration of 20 uM for CYPs and 50 uM for all others. Each assay was run with positive and negative controls, and concurrent controls on every plate. The follow-up (secondary) screen tested active chemical-pairs in concentration series, as well as a few additional assays not tested in the primary screen, some selected negative inactives, and several cases re-run in the concentration series for confirmatory purposes.
For the compound `CC[C@H](C)[C@H]1O[C@]2(C=C[C@@H]1C)C[C@@H]1C[C@@H](C/C=C(\C)[C@@H](O[C@H]3C[C@H](OC)[C@@H](O[C@H]4C[C@H](OC)[C@@H](NC)[C@H](C)O4)[C@H](C)O3)[C@@H](C)/C=C/C=C3\CO[C@@H]4[C@H](O)C(C)=C[C@@H](C(=O)O1)[C@]34O)O2`, the AC50 is 5.39 µM (active).
As for `CCOC(=O)CC(SP(=O)(OC)OC)C(=O)OCC` (configuration not stated), the result was inactive.
As to `CON=C(C(=O)OC)c1ccccc1CON=C(C)c1cccc(C(F)(F)F)c1`, the AC50 was 1.21 µM (active).
`COc1ccc(C(=CC(=O)N2CCOCC2)c2ccc(Cl)cc2)cc1OC`: the AC50 was 7 µM (active).
In the case of `CCCSP(=O)(OCC)Oc1ccc(Br)cc1Cl` (configuration not stated), the AC50 is 3.45 µM (active).
Take `CCCOCC(=Nc1ccc(Cl)cc1C(F)(F)F)n1ccnc1`: the half-maximal activity concentration (AC50) is 4.78 µM (active).
In the case of `CSC1=N[C@@](C)(c2ccccc2)C(=O)N1Nc1ccccc1`, the half-maximal activity concentration (AC50) is 5.62 µM (active).
For `S=C1NCCN1`, the compound was classed as inactive.
Turning to `C[Si](Cn1cncn1)(c1ccc(F)cc1)c1ccc(F)cc1`, the concentration at half-maximal activity (AC50) is 0.645 µM (active).
Same read-out and setting: the same measure for `C#CC(C)(C)NC(=O)c1cc(Cl)cc(Cl)c1`: 2.67 µM (active).
The same measure, in the same setting: the same measure for `CCOP(=S)(OCC)Oc1ccc([N+](=O)[O-])cc1`: 1.95 µM (active).
Same read-out and setting: the same measure for `C#CCC1=C(C)C(OC(=O)C2C(C=C(C)C)C2(C)C)CC1=O` (configuration not stated): 7.41 µM (active).
Consider `CC(C)=CC1C(C(=O)OCN2C(=O)C3=C(CCCC3)C2=O)C1(C)C` (configuration not stated), for which the concentration at half-maximal activity (AC50) is 4.3 µM (active).
The same measure, in the same setting: the same measure for `C=C(C)[C@H]1Cc2c(ccc3c2O[C@@H]2COc4cc(OC)c(OC)cc4[C@@H]2C3=O)O1`: 2.62 µM (active).
Still for that read-out and setting: to `CCOP(=S)(OCC)Oc1ccc2c(C)c(Cl)c(=O)oc2c1` belongs 0.734 µM (active); to `FC(F)C(F)(F)OCC(Cn1cncn1)c1ccc(Cl)cc1Cl` (configuration not stated), 0.915 µM (active).
On the same count and under the same terms, the same measure for `CC(C1CC1)C(O)(Cn1cncn1)c1ccc(Cl)cc1` (configuration not stated): 3.26 µM (active).

By AC50 is commonly meant the concentration giving half of the maximal activity seen.
